Six molecules from PubChem BioAssay (NCI) can be followed below.

Several values for one entry are separate records, joined by “and”; a condition that tells them apart may be missing. Equal entries are not always repeated. Compounds without any hit were thinned out: in the full panel of roughly 83,000, 20% have a hit.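 Growth was measured after 48 h exposure to one concentration of compound in 96-well plates. Values under 10 count as active.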 Activity calls are given as the source filed them.

Common to all, as to assay: NCI-60 one-dose screen, 48 h (100 = growth as untreated, 0 = no growth, -100 = all killed)
One experiment concerns NCI-H23 lung. The settings on record: 10 µM.
In a further experiment the test system is NCI-H226 lung. The note with it: 10 µM.
Another experiment concerns NCI-H322M lung. The settings on record: 10 µM.
The test system of another experiment is HOP-62 NSCLC. The note with it: 10 µM.
For a further experiment, the system named is NCI-H460 lung. The note with it: 10 µM.
In a further experiment the test system is HOP-92 NSCLC. The note with it: 10 µM.
The subject of the next experiment is NCI-H522 lung. The settings on record: 10 µM unless noted.
The next experiment relates to A549/ATCC NSCLC. The settings on record: 10 µM.
A further experiment concerns 786-0 renal. The settings on record: 10 µM.
The test system of another experiment is COLO 205 colon. The settings on record: 10 µM.
The next experiment concerns DU-145 prostate. The note with it: 10 µM unless noted.
The subject of a further experiment is K-562 leukemia. The note with it: 10 µM.
Another experiment concerns MALME-3M melanoma. The note with it: 10 µM.
For the next experiment, the system named is MDA-MB-231 breast. The note with it: 10 µM.
The next experiment relates to RXF 393 renal. The settings on record: 10 µM unless noted.
A further experiment relates to SF-268 CNS. The settings on record: 10 µM.
Another experiment concerns SF-295 CNS. The note with it: 10 µM.
The next experiment concerns SF-539 CNS. The settings on record: 10 µM.
For another experiment, the system named is UACC-257 melanoma. The note with it: 10 µM.
For a further experiment, the system named is M14 melanoma. The note with it: 10 µM.

For the molecule `CCN1/C(=C/C=C/C=C/c2sc3ccccc3[n+]2CC)Sc2ccccc21`, the growth in the experiment with NCI-H23 lung was -22.8% (active); in the experiment on NCI-H226 lung, 11.8% (inactive); in the experiment with NCI-H322M lung it was 5.13% (active); in the experiment on HOP-62 NSCLC it was -29% (active); in the experiment on NCI-H460 lung it was -69.7% (active); with HOP-92 NSCLC, -28.3% (active). Besides, the growth in the experiment on NCI-H522 lung is -57.6% (active); with A549/ATCC NSCLC it was -64.5% (active); in the experiment on 786-0 renal, -57.6% (active); with COLO 205 colon, -87.7% (active); in the experiment with DU-145 prostate, -17.2% (active); in the experiment on K-562 leukemia, -46.4% (active). Also, the growth in the experiment with MALME-3M melanoma is -32.8% (active); with MDA-MB-231 breast, 8.54% (active); in the experiment with RXF 393 renal, -64.4% (active); in the experiment on SF-268 CNS, -75.4% (active); with SF-295 CNS it was -23.8% (active); in the experiment with SF-539 CNS, -57% (active). Further, the growth in the experiment with UACC-257 melanoma was -57.7% (active); in the experiment on M14 melanoma, -81.7% (active).
On to `CCCCCCCCCCCCSC(=NC)NC`, for which the growth was 35.4% (inactive) and 54.9% (inactive) with NCI-H23 lung; 66.3% (inactive) and 79.1% (inactive) in the experiment on NCI-H226 lung; 52.8% (inactive) and 95.6% (inactive) in the experiment with NCI-H322M lung; 76.3% (inactive) and 87.2% (inactive) in the experiment on HOP-62 NSCLC; 4.19% (active) and 42.7% (inactive) in the experiment with NCI-H460 lung; -1.15% (active) and 36% (inactive) with HOP-92 NSCLC. The growth is 57.7% (inactive) and 85% (inactive) in the experiment with NCI-H522 lung; 64.4% (inactive) and 87.7% (inactive) with A549/ATCC NSCLC; -23.8% (active) and 62.9% (inactive) in the experiment with 786-0 renal; -85.4% (active) and -86.3% (active) with COLO 205 colon; 41.3% (inactive) and 75.6% (inactive) with DU-145 prostate; 3.08% (active) and 2.7% (active) with K-562 leukemia. Further, the growth in the experiment with MALME-3M melanoma was 40% (inactive) and 72.8% (inactive); in the experiment with MDA-MB-231 breast, -28.3% (active) and 40.4% (inactive); in the experiment with RXF 393 renal it was 40.9% (inactive) and 70.6% (inactive); in the experiment with SF-268 CNS, 40.9% (inactive) and 74.9% (inactive); in the experiment on SF-295 CNS, 4.6% (active) and 65% (inactive); in the experiment on SF-539 CNS, 29.3% (inactive) and 55.4% (inactive). For the same molecule, the growth is 66.4% (inactive) and 98.2% (inactive) in the experiment on UACC-257 melanoma; -19.2% (active) and 60.6% (inactive) with M14 melanoma.
Turning to `N=S(c1ccccc1[N+](=O)[O-])c1ccccc1[N+](=O)[O-]`, the growth in the experiment with NCI-H23 lung was 83.9% (inactive); in the experiment with NCI-H226 lung, 52.7% (inactive); in the experiment on NCI-H322M lung it was 93.4% (inactive); in the experiment with HOP-62 NSCLC, 124% (inactive); in the experiment on NCI-H460 lung, 104% (inactive); with HOP-92 NSCLC, -1.88% (active). For the same molecule, the growth was -77.5% (active) in the experiment on NCI-H522 lung; 90.3% (inactive) in the experiment on A549/ATCC NSCLC; 39.7% (inactive) in the experiment with 786-0 renal; 2.39% (active) in the experiment on COLO 205 colon; 80.4% (inactive) in the experiment with DU-145 prostate; 1.79% (active) with K-562 leukemia. The growth in the experiment on MALME-3M melanoma was 74.5% (inactive); in the experiment with MDA-MB-231 breast, 91.4% (inactive); with RXF 393 renal it was 79% (inactive); with SF-268 CNS it was 90.2% (inactive); with SF-295 CNS, 99.5% (inactive); in the experiment on SF-539 CNS, 39.2% (inactive). For the same molecule, the growth was 89.7% (inactive) with UACC-257 melanoma and 60.2% (inactive) in the experiment on M14 melanoma.
For the molecule `NC1=C(Cl)C(=O)c2ccccc2C1=O`, the growth with NCI-H23 lung is 40.7% (inactive); in the experiment on NCI-H226 lung it was 103% (inactive); in the experiment on NCI-H322M lung, 98.6% (inactive); in the experiment on HOP-62 NSCLC, 62.4% (inactive); in the experiment with NCI-H460 lung, 25.3% (inactive); in the experiment on HOP-92 NSCLC, 96.8% (inactive). The growth in the experiment on NCI-H522 lung is 73.6% (inactive); in the experiment with A549/ATCC NSCLC, 45% (inactive); with 786-0 renal it was 106% (inactive); with COLO 205 colon it was 95.2% (inactive); with DU-145 prostate, 27.1% (inactive); in the experiment with K-562 leukemia, 57% (inactive). The growth in the experiment on MALME-3M melanoma was -26.3% (active); in the experiment on MDA-MB-231 breast, 72.1% (inactive); in the experiment with RXF 393 renal, 103% (inactive); in the experiment with SF-268 CNS it was 71.7% (inactive); with SF-295 CNS, 41% (inactive); with SF-539 CNS it was 75.4% (inactive). The growth was 56.6% (inactive) in the experiment on UACC-257 melanoma and 28.7% (inactive) in the experiment on M14 melanoma.
`CC[N+](CC)=c1ccc2nc3c(cc(N)c4ccccc43)oc-2c1`: the growth is -41.8% (active) in the experiment on NCI-H23 lung; -48% (active) with NCI-H226 lung; -46.5% (active) in the experiment on NCI-H322M lung; -69% (active) in the experiment on HOP-62 NSCLC; -57.4% (active) with NCI-H460 lung; -60.3% (active) with HOP-92 NSCLC. Also, the growth in the experiment on NCI-H522 lung was -48.4% (active); in the experiment on A549/ATCC NSCLC, -19.4% (active); in the experiment on 786-0 renal, -79% (active); with COLO 205 colon, -44.4% (active); in the experiment with DU-145 prostate it was -60% (active); in the experiment on K-562 leukemia it was 1.13% (active). Also, the growth in the experiment with MALME-3M melanoma was -60.9% (active); in the experiment on MDA-MB-231 breast, -71.5% (active); in the experiment with RXF 393 renal, -23.7% (active); in the experiment on SF-268 CNS it was -54% (active); in the experiment on SF-295 CNS, -83% (active); in the experiment with SF-539 CNS, -79.7% (active). The growth was -70.2% (active) in the experiment with UACC-257 melanoma and -56.9% (active) with M14 melanoma.
In the case of `Nc1c2ccccc2nc2ccccc12`, the growth in the experiment on NCI-H23 lung is 11.5% (inactive) and 41.9% (inactive) and 38.5% (inactive); in the experiment with NCI-H226 lung, 2.61% (active) and 38.7% (inactive) and 40.4% (inactive); with NCI-H322M lung, 12.1% (inactive) and 36.8% (inactive) and 31.9% (inactive); with HOP-62 NSCLC, 11.3% (inactive) and 52.2% (inactive) and 47.3% (inactive); in the experiment on NCI-H460 lung it was -11.2% (active) and 2.59% (active) and 12% (inactive); in the experiment on HOP-92 NSCLC, 69.1% (inactive) and 2.79% (active). Moreover, the growth in the experiment with NCI-H522 lung was -49% (active) and -11.2% (active) and 30.2% (inactive); with A549/ATCC NSCLC, -5.72% (active) and 20.6% (inactive) and 28.6% (inactive); in the experiment on 786-0 renal, 25.5% (inactive) and 34.8% (inactive) and 50% (inactive); with COLO 205 colon, -73.8% (active) and 7.85% (active) and 12.6% (inactive); in the experiment on DU-145 prostate, 16.3% (inactive) and 40.9% (inactive); with K-562 leukemia, 1.31% (active) and 11.9% (inactive) and 27% (inactive). Also, the growth in the experiment on MALME-3M melanoma was 5.23% (active) and 42% (inactive) and 34% (inactive); in the experiment with MDA-MB-231 breast it was 25.2% (inactive) and 40.1% (inactive) and 35.4% (inactive); in the experiment on RXF 393 renal it was 8.02% (active) and -6.66% (active) and 44.2% (inactive); in the experiment with SF-268 CNS, 24.2% (inactive) and 47.3% (inactive); in the experiment with SF-295 CNS, -24.9% (active) and 25.7% (inactive) and 49.5% (inactive); in the experiment with SF-539 CNS it was 21.7% (inactive) and 23.4% (inactive) and 29.2% (inactive). Also, the growth in the experiment with UACC-257 melanoma is -31.3% (active) and 25.4% (inactive) and 53.5% (inactive); in the experiment on M14 melanoma, 7.24% (active) and 34.6% (inactive) and 42.3% (inactive).
